A selection: hits, their analogues and other compounds. The true share with any hit is near 19%.
DT40 TDP1 CPT: DT40-hTDP1 cell growth loss with CPT; chicken DT40 Tdp1-/-;hTDP1 cells + 20 nM CPT, ATP luminescence, 48 h; Potency, µM (highest dose often 46.2 µM), without a hit: top-dose activity change, negative = growth inhibition, usual class: inhibitors; 420,000 compounds, 12% hits; further: nearly all actives have a fitted effect of over 55% in size
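Cell growth measured by CellTiter-Glo luminescence after a minimum 48 h, 37 C compound exposure with 20 nM CPT in Tdp1-knockout DT40 cells stably expressing hTDP1, seeded 400/well; qHTS titration format.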
TDP1 cell noCPT: qHTS for Inhibitors of human tyrosyl-DNA phosphodiesterase 1 (TDP1): qHTS in cells in absence of CPT; AID 686978, 2013; 420,000 compounds, 15% hits; DT40 Tdp1-/- hTDP1 cells, no CPT, ATP luminescence, 48 h; Potency, µM (top dose mostly 46.2 µM), inactives show at the highest dose activity change, negative = growth inhibition, actives largely listed as inhibitors; further: nearly all actives have a fitted effect of over 55% in size
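Growth kinetics read by CellTiter-Glo luminescence after ≥48 hr at 37 °C. Cells: DT40 Tdp1-/- stably carrying human TDP1, 400 per well, compound exposure in the absence of CPT (DMSO vehicle).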
KB-3-1 cytotox: kills parental KB-3-1 adenocarcinoma cells | KB-3-1 viability, CellTiter-Glo ATP luminescence, 72 h | Potency, µM (top dose mostly 46.1 µM), hits mostly cytotoxic | 400,000 compounds, 1.4% hits; further: nearly all actives have a fitted effect of over 60% in size
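Luminescent ATP read-out (CellTiter-Glo) measures survival of drug-naive KB-3-1 cells after 72 h compound exposure at 37 °C. Titration series was screened from lowest to highest concentration, with DMSO vehicle plates as background controls.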
HT1080 IDH1KD tx: HT-1080 IDH1 knockdown cell toxicity (counter line). HT-1080 IDH1 knockdown viability, ATP luminescence, 48 h. Potency, µM (titrated, usually from 46.1 µM), for inactives: top-dose activity, negative = toxicity, most hits filed as cytotoxic. 360,000 compounds, 2% hits;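 further: 0% = DMSO wells and -100% = cell-free medium wells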
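Luminescent ATP read-out (CellTiter-Glo, 10 min at room temperature) after 48 h compound exposure at 37 °C gave viability of IDH1-knockdown HT-1080 cells. Activity was normalised to DMSO and cell-free wells, then fitted as concentration-response curves.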
HT1080-NT tox: kills 2HG-producing HT-1080-NT fibrosarcoma cells; HT-1080-NT fibrosarcoma viability, CellTiter-Glo ATP luminescence, 48 h; Potency, µM (series often up to 46.1 µM), for the others: top-dose activity, negative = less viability, actives largely listed as cytotoxic; 360,000 compounds, 1.6% hits;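 further: NT is the 2HG producing partner of a matched IDH1 knockdown line; 0% = DMSO-treated cells and -100% = media-only wells without cells; nearly all actives have a fitted effect of over 55% in size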
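HT-1080-NT; 750 cells/well; 5% FBS RPMI; 48 h compound, 37 degrees C; CellTiter-Glo luminescence; curve fitting and curve-class assignment.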
KB-V1 cytotox: KB-V1 MDR subline cytotoxicity; Potency, µM (top dose mostly 46.1 µM), most hits filed as cytotoxic; KB-V1 MDR cells viability, CellTiter-Glo, 72 h; 400,000 compounds, 3.4% hits; AID 1347076; further: nearly all actives have a fitted effect of over 60% in size
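KB-V1, DMEM (no phenol red) + 10% FBS; cpd pin-transferred, titration series; 72 h, 37 degrees C; CellTiter-Glo, luminescence. Data normalized, curve-fit.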
Numbers without * were called inactive; i = inactive; ? = inconclusive; . = not tested or not shown. The call rests on the fitted dose curve; in most records, active means well fitted curve in the direction sought with a large enough effect; inconclusive means small, poorly fitted or top-dose-only effect, or another doubt; inactive means no such curve, though single readings can be large; an effect the other way counts as inactive or inconclusive. Unless noted, on the % scale 0 is the no-effect control and ±100 the full control effect; potency means the concentration at half of the fitted maximal effect.

SMILES | DT40 TDP1 CPT | TDP1 cell noCPT | KB-3-1 cytotox | HT1080 IDH1KD tx | HT1080-NT tox | KB-V1 cytotox
CCCCCCCCN1C(=O)[C@H](CC(=O)N2CCCC2)C[C@@]2(C(=O)OC)CC(C)(C)CC=C12 | 9.2µM* | ? | ? | ? | ? | ?
O=c1[nH]c(=O)c2nc(-c3ccc(Cl)cc3)cnc2[nH]1 | -22.9% | ? | i | -4.7% | -13.5% | ?
COc1ccc(C2c3ccc4ccccc4c3Oc3ncn4nc(Cc5ccccc5)nc4c32)cc1OC (stereo not drawn) | -26.1% | ? | i | ? | -26.8% | i
CCN(CC)C(=O)Cn1cc(S(=O)(=O)CC(=O)Nc2cc(OC)ccc2OC)c2ccccc21 | -18.7% | -12.3% | i | 0.3% | -6.1% | i
COc1ccc(N(C(=O)COc2c(C)cccc2C)S(=O)(=O)c2ccc(Cl)cc2)cc1 | 23.1µM* | ? | i | . | . | i
CCCCCCSc1cccc(-c2nc3cc(C)ccn3c2NC2CCCCC2)c1 | 20.6µM* | 16.4µM* | i | -3.1% | 0.1% | ?
Cc1ccc(S(=O)(=O)Nc2cc3c(cc2C)n(C)c(=O)c(=O)n3C)c(C)c1 | -28.8% | ? | . | . | . | .
CCNC(=O)C1(C)CCN(C(=O)c2ccc3snnc3c2)C1 (stereo not drawn) | -9.7% | 6.2% | i | 14.2% | ? | i
COc1ccccc1NC(=O)Cc1c(C(=O)O)[nH]c2ccc(Cl)cc12 | 31.5% | -4.2% | . | . | . | .
COc1ccc2cnn(-c3ccccc3)c(=O)c2c1OC | ? | ? | i | 10.3% | 16.3% | i
O=C(c1cc2ccccc2o1)N1CCN(C/C=C/c2ccccc2)CC1 | 14.6µM* | ? | ? | -27.4% | ? | i
Cc1cccc(C(=O)O/N=C(\N)Cc2ccc([N+](=O)[O-])cc2)c1 | 25.9µM* | -22.3% | ? | -13.8% | ? | ?
CC(C)Cc1nn2c(=O)cc(COC(=O)c3cccc(NS(C)(=O)=O)c3)nc2s1 | 3.1% | -0.9% | . | . | . | .
C[C@@H]1CCC(=O)N(C[C@@H](C)CSc2ccc(Br)cc2)CC1 | ? | 17.8µM* | i | -13.8% | 0.3% | ?
Cc1ccc(Cl)cc1NS(=O)(=O)c1cc2c(cc1Cl)CCC(=O)N2 | . | . | i | . | . | i
COc1ccccc1C1c2ccc3ccccc3c2Oc2ncn(CCCO)c(=N)c21 (stereo not drawn) | 23.1µM* | 23.1µM* | i | 23.1µM* | 20.6µM* | i
COC(=O)[C@@]1(Cc2ccc(OC)cc2)[C@H]2c3cc(C(=O)N4CCCC4)n(Cc4ccsc4Br)c3C[C@H]2CN1C(=O)c1ccccc1 | ? | ? | 18.4µM* | ? | ? | ?
CC(C)(C)OC(=O)C[C@@H]1C/C=C\C[C@H](CC(=O)N(CCO)Cc2ccccc2)C(=O)NC[C@@H](c2ccccc2)OC1=O | ? | 23.1µM* | i | 1.3% | -1.1% | i
O=C(C1CCN(Cc2ccccc2)CC1)N1CCN(C/C=C/c2ccccc2)CC1 | ? | 23.1µM* | i | -22.4% | -21.4% | i
Cc1ccn2c(=O)nc(SCC(=O)NC3CCCCC3)nc2c1 | 5.4% | 3.1% | i | 4.7% | 2.1% | ?
Cn1ccc2c(N3CCCCCC3)cc3c(c21)C1CCC3O1 (stereo not drawn) | 20.6µM* | ? | i | ? | -4.1% | i

Assay outcomes from PubChem BioAssay.
